These results are taken from PubChem BioAssay (NCATS).

The target in test [1] is Lysosomal acid glucosylceramidase (Homo sapiens) (UniProt P04062). The test is described as follows: Glucocerebrosidase-p2 (AID 348; in the data active = potency below about 10 µM; also: potency is read from the fitted curve at half-maximal effect). Conditions: purified GBA, blue fluorogenic substrate, 40 min. The essentials:
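Compounds titrated from 0.6 nM upwards against 0.2 nM enzyme in pH 5.9 citric acid/KH2PO4, taurocholate, tween-20; blue fluorogenic substrate 80 uM, 40 min room temperature, stopped and read Ex 365/Em 440 for AC50.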

Test [2] is described as follows: AP1 Signaling Pathway (AID 357; active = well fitted curve in either direction with a large enough effect, not every such curve was filed as active; also: % is scaled to controls: 0 for no effect and ±100 for the full control effect). Conditions: ME-180 AP-1-bla reporter, EGF-induced, beta-lactamase ratio, 5 h; at 7.69 µM (top of the series) unless noted. A digest of the protocol: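 ME-180 cells with beta-lactamase reporter under AP-1 response element, stimulated with EC50 EGF; compounds tested in titration series, 5 h at 37 °C. CCF4 substrate added 2.5 h at room temperature; 460/530 nm emission ratio gave %activity and AC50.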

In test [3] the target is Cytochrome P450 1A2 (Homo sapiens) (UniProt P05177). As to the kind of experiment: p450-cyp1a2 (AID 410; calls by dose curve; also: potency is read from the fitted curve at half-maximal effect). Conditions: recombinant CYP1A2, luciferin-ME demethylation, luminescence; series mostly up to 57 µM. The essentials:
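20nM CYP1A2 with 100uM Luciferin-ME (at Km) in 100mM KPO4; compound preincubated 10 min, NADPH regeneration added, 60 min at room temperature. Luciferin quantified by luminescence after detection reagent; normalized to 57 uM furafylline.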

A short description of test [4]: Stat Signaling Pathway (AID 446; active = well fitted curve in either direction with a large enough effect, not every such curve was filed as active;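 also: ME-180 cervical cancer cells given 40 pM IL-6 alongside compound; SIE-controlled beta-lactamase reporter measured as 460/530 nm FRET emission ratio; % is scaled to controls: 0 for no effect and ±100 for the full control effect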). Conditions: ME-180 (cervical carcinoma) SIE beta-lactamase reporter, IL-6 stimulated, 5 h; at 7.69 µM (top of the series) unless noted. A digest of the protocol: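 IL-6/STAT signaling read in ME-180 cells via an SIE beta-lactamase reporter. Stimulus was 40 pM IL-6 (its AC50) for 5 hrs, so both activation and inhibition register.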
For test [5], the target named is Glucocorticoid receptor (Homo sapiens) (UniProt P04150). The test is described as follows: GR-GFP Redistribution (AID 450;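 active = compounds whose dose series gives a full or clear partial fitted curve of increased nuclear translocation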; also: potency is read from the fitted curve at half-maximal effect). To be noted: U2OS GR-GFP nuclear translocation, laser cytometry, 2 h.
Glucocorticoid receptor (Homo sapiens), sequence (P04150 whole entry, looked up): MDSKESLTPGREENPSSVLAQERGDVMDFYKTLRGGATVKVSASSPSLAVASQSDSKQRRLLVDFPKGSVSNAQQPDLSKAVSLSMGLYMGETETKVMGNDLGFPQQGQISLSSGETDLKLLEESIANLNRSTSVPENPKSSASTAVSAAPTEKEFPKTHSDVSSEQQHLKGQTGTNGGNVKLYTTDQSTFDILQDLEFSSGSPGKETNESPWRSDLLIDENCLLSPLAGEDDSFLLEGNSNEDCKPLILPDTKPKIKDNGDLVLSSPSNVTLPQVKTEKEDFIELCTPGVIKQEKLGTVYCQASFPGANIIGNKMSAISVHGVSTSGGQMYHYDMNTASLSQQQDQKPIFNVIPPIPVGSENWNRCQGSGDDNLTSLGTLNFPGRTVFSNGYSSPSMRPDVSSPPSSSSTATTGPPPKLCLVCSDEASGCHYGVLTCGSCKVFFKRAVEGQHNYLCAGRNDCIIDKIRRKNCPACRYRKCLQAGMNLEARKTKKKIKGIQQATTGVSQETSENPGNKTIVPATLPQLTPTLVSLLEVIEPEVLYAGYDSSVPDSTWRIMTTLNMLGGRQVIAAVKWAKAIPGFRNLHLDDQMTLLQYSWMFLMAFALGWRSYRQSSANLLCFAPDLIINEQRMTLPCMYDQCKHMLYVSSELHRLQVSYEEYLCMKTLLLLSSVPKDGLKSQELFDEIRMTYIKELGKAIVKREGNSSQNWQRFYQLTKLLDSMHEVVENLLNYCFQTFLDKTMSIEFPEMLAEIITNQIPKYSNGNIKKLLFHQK
The target is the same in test [6]. The test is described as follows: GR-EFC Redistribution (AID 451; calls by dose curve; also: potency is read from the fitted curve at half-maximal effect). Conditions: CHO-K1 GR-EFC translocation, beta-gal luminescence, 2 h. The essentials:
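CHO-K1 cells expressing nuclear EA and GR-ED fragments of b-gal; compounds titrated up to 46 uM final, 2 h at 37 C. GR nuclear translocation read as complemented b-gal luminescence after 1 h RT detection.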

The target of test [7] is Mitogen-activated protein kinase 10 (Mus musculus) (UniProt Q61831). As to the kind of experiment: JNK3 AlphaScreen Assay (AID 530; active = well fitted curve in either direction with a large enough effect, not every such curve was filed as active;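 also: kinase came from lysate of stimulated human HepG2 cells; signal reports phosphorylation of biotinylated GST-cJun 1-79 at Ser73 with 10 µM ATP; % is scaled to controls: 0 for no effect and ±100 for the full control effect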). To be noted: JNK3 lysate, c-Jun phosphorylation; series mostly up to 57.1 µM. A digest of the protocol: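 Pre-activated (IL-1β/TNFα) JNK3 in HepG2 lysates phosphorylates biotin-GST-cJun(1-79), 10 uM ATP; anti-phospho-cJun(Ser73) AlphaScreen read at room temperature, pH 7.6 Tris buffer. Compounds pre-incubated 15 min as titrations.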

In test [8] the target is Cytochrome P450 3A4 (Homo sapiens) (UniProt P08684). The test is described as follows: qHTS Assay for Activators of Cytochrome P450 3A4 (AID 885). Also: nearly all actives have a fitted effect of over 65% in size. To be noted: recombinant CYP3A4, Luciferin-PPXE luminescence, 60 min; series mostly up to 57.1 µM. The essentials:
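Quantitative HTS format: compounds preincubated with 20nM human CYP3A4 and Luciferin-PPXE substrate at KM, reaction started by NADPH regeneration, stopped after 60 min, luciferase luminescence read 20 min later.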
For orientation: qHTS replaces the single test concentration by a dilution series.

Test [9] concerns the target Cytochrome P450 2C19 (Homo sapiens) (UniProt P33261). The test is described as follows: qHTS Assay for Inhibitors and Substrates of Cytochrome P450 2C19 (AID 899). Also: potency is read from the fitted curve at half-maximal effect; nearly all actives have a fitted effect of over 60% in size. To be noted: recombinant CYP2C19, luciferin-H EGE luminescence; series mostly up to 57.1 µM. The essentials:
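5 nM human CYP2C19 with 10uM Luciferin-H EGE (at KM) in 50mM KPO4, compound preincubated 10 min at 37C, then NADPH regeneration for 60 min at 37C. Luciferin read by luminescence after detection reagent; normalized to 57uM ketoconazole as full inhibition.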

The target in test [10] is Dual specificity protein kinase CLK4 (Homo sapiens) (UniProt Q9HAZ1). As to the kind of experiment: qHTS Assay for Inhibitors of CDC-like Kinase 4 (ADP-FP Assay) (AID 1795).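 Also: recombinant human CLK4 phosphorylating RS repeat peptide at 1 µM ATP; % is scaled to controls: 0 for no effect and ±100 for the full control effect; nearly all actives have a fitted effect of over 60% in size.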 To be noted: Transcreener ADP fluorescence polarization; series mostly up to 50 µM. A digest of the protocol:
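Inhibition of ADP formation by 6.25 nM Clk4 is measured using 1 uM ATP and 100 uM RS repeat peptide over one hour. Produced ADP displaces a fluorescent tracer from antibody, lowering polarization.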

The nature of test [11]: Primary qHTS for small molecule stabilizers of the endoplasmic reticulum resident proteome: Secreted ER Calcium Modulated Protein (SERCaMP) assay (AID 1508630). Also: % is scaled to controls: 0 for no effect and ±100 for the full control effect. To be noted: SH-SY5Y GLuc-SERCaMP (Gaussia luciferase released on ER calcium loss) secretion, thapsigargin, luminescence; series mostly up to 38.4 µM. The essentials: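 GLuc-SERCaMP-expressing SH-SY5Y cells, pretreated 16 h with compound, are challenged with thapsigargin to empty ER calcium stores; after 4 h, coelenterazine is added directly to the medium and luminescence is imaged.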

Test [12] in a line: NFAT Signaling Pathway (AID 444; active = well fitted curve in either direction with a large enough effect, not every such curve was filed as active). To be noted: Jurkat NFAT-bla M1, carbachol, beta-lactamase ratio, 5 h; at 7.69 µM (top of the series) unless noted. A digest of the protocol:
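Jurkat cells with NFAT-driven β-lactamase reporter and co-expressed M1 receptor, stimulated with carbachol (final 1 uM, ~EC50), compound titration, 5 h at 37 °C. CCF4 loaded 1 h at RT; 460/530 nm ratio gave %activity and AC50.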

Test [13] addresses 3',5'-cyclic-AMP phosphodiesterase 4B (Homo sapiens) (UniProt Q07343). As to the kind of experiment: qHTS Assay for Inhibitors of PDE-IV (AID 607; active = well fitted activation curve with a large enough effect in the main read-out, with a control signal flat, not every such curve was filed as active; also: % of control where 0% means no effect). To be noted: HEK293 ACTOne CNG channel cells, membrane potential fluorescence; series mostly up to 22.9 µM. The essentials:
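Live HEK293 cells with a modified cyclic nucleotide-gated (CNG) channel report intracellular cAMP via membrane-potential dye fluorescence (ex 535/em 590 nm). Endogenous PDE-IV was targeted. Compounds were tested at up to 22.9 uM final; RO 20-1724 100 uM served as control.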

For test [14], the target named is Ubiquitin carboxyl-terminal hydrolase 1 (Homo sapiens) (UniProt O94782). As to the kind of experiment: Inhibitors of USP1/UAF1: Pilot qHTS (AID 504865).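 Also: rhodamine fluorescence freed from ubiquitin-rhodamine substrate followed over time; top concentration of the series differs between compounds; % is scaled to controls: 0 for no effect and ±100 for the full control effect; nearly all actives have a fitted effect of over 35% in size.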 Conditions: purified USP1/UAF1, Ub-rhodamine cleavage fluorescence; series mostly up to 54.9 µM. A digest of the protocol:
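Kinetic fluorescence assay: 1nM USP1/UAF1, 15 min compound preincubation, then 150nM Ub-Rho; 480/540 nm.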

For test [15], the target named is Cytochrome P450 3A4 (Homo sapiens) (UniProt P08684). The test is described as follows: qHTS Assay for Inhibitors and Substrates of Cytochrome P450 3A4 (AID 884). Also: potency is read from the fitted curve at half-maximal effect; nearly all actives have a fitted effect of over 50% in size. To be noted: recombinant CYP3A4, Luciferin-PPXE luminescence; series mostly up to 57.1 µM. A digest of the protocol: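 20 nM human CYP3A4 with 25 uM Luciferin-PPXE (at KM) in 200 mM KPO4, preincubated 10 min with compound; NADPH regeneration started a 60 min RT reaction. Luciferin detected by luminescence, normalized to 57 uM ketoconazole as full inhibition.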
Cytochrome P450 3A4 (Homo sapiens), sequence (P08684 whole entry, looked up): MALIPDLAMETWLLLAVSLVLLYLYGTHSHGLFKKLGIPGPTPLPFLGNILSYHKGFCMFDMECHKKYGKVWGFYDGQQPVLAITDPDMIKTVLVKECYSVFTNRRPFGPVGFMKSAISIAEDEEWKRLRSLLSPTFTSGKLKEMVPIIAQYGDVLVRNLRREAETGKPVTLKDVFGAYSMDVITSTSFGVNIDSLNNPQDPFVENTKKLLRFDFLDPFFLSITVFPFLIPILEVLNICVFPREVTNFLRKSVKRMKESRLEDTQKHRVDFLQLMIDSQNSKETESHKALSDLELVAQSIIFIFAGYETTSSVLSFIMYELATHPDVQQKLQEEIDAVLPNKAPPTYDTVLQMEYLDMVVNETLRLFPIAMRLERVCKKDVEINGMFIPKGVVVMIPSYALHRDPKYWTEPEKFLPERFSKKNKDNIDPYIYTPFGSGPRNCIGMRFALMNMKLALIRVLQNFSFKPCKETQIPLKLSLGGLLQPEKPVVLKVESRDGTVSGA

Test [16] has as its target Cytochrome P450 2D6 (Homo sapiens) (UniProt P10635). The test is described as follows: qHTS Assay for Inhibitors and Substrates of Cytochrome P450 2D6 (AID 891). Also: potency is read from the fitted curve at half-maximal effect; nearly all actives have a fitted effect of over 60% in size. To be noted: recombinant CYP2D6, luciferin-ME EGE luminescence; series mostly up to 57.1 µM. The essentials: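 Human CYP2D6 (5 nM) with 30 uM Luciferin-ME EGE (at Km) in 100 mM KPO4, compound preincubated 10 min, then NADPH regeneration system for 60 min at room temperature. Luciferin read by luminescence; normalized to 1.43 uM quinidine.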

Unmarked numbers belong to inactive results. Records with an inconclusive call do not appear. Calls of active or inactive are those of the source. Unless noted, calls follow the shape of the dose curve; as a rule, active = well fitted curve in the direction sought with a large enough effect; inconclusive = small, poorly fitted or top-dose-only effect, or another doubt; inactive = no such curve, though single readings can be large; an effect the other way counts as inactive or inconclusive.

Cytochrome P450 1A2 (Homo sapiens), sequence (P05177 whole entry, looked up): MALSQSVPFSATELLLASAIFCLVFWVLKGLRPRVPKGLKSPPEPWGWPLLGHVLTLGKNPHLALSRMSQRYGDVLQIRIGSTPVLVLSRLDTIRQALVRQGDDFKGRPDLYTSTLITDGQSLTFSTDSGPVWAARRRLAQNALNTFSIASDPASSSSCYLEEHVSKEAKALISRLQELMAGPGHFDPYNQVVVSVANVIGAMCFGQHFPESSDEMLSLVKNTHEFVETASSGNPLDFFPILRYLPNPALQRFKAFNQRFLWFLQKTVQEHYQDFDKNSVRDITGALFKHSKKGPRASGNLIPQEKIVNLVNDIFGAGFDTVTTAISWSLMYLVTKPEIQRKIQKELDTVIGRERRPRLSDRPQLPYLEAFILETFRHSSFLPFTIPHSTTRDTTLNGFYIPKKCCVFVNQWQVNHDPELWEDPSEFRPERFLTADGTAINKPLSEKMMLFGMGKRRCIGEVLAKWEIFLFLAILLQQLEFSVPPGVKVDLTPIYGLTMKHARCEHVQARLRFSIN
Lysosomal acid glucosylceramidase (Homo sapiens), sequence (P04062 whole entry, looked up): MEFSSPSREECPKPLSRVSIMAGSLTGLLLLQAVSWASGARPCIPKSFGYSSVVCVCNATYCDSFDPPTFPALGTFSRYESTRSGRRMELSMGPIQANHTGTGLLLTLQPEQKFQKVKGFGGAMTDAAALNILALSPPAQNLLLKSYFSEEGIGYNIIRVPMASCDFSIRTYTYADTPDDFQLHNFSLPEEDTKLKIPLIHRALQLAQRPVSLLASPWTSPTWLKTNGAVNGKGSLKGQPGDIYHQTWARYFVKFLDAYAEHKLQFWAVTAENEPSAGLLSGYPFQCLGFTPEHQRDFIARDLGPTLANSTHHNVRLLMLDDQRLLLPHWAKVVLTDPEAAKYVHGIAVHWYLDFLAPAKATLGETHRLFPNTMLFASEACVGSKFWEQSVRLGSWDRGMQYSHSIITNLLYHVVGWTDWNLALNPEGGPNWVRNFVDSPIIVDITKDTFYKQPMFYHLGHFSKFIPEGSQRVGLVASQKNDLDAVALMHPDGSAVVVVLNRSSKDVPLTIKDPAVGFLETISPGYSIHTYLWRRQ
Dual specificity protein kinase CLK4 (Homo sapiens), sequence (Q9HAZ1 whole entry, looked up): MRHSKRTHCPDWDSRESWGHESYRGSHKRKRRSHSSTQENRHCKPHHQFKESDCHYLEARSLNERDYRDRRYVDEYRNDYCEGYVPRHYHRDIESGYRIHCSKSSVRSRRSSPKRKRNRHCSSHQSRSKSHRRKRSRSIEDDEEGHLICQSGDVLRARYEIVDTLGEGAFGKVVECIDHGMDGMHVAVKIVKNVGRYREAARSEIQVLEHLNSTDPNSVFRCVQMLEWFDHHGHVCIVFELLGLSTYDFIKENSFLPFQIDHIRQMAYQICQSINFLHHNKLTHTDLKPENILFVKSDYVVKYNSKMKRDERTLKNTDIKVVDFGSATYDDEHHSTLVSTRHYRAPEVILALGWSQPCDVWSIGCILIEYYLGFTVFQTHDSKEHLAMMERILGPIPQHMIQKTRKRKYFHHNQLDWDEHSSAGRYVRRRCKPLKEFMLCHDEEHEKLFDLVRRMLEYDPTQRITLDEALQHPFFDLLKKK
3',5'-cyclic-AMP phosphodiesterase 4B (Homo sapiens), sequence (Q07343 whole entry, looked up): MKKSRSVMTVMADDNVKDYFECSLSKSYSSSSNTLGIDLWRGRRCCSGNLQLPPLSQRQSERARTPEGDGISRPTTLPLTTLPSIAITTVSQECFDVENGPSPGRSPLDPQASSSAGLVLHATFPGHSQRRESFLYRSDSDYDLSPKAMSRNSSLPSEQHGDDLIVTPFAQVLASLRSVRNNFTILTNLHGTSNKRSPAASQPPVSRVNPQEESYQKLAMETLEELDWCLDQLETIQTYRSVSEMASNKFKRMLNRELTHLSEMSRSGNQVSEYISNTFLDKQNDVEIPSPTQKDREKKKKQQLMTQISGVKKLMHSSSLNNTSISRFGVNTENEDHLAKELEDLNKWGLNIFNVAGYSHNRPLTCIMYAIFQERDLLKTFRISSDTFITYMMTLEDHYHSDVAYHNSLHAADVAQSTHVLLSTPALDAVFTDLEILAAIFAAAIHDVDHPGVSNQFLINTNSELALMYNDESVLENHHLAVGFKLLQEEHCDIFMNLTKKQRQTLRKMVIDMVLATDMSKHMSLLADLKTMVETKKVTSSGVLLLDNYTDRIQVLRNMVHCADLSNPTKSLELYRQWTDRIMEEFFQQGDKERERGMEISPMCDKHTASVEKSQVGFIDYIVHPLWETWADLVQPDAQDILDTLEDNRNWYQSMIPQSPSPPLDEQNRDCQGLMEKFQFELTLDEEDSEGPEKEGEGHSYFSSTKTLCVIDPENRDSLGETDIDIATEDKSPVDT
Ubiquitin carboxyl-terminal hydrolase 1 (Homo sapiens), sequence (O94782 whole entry, looked up): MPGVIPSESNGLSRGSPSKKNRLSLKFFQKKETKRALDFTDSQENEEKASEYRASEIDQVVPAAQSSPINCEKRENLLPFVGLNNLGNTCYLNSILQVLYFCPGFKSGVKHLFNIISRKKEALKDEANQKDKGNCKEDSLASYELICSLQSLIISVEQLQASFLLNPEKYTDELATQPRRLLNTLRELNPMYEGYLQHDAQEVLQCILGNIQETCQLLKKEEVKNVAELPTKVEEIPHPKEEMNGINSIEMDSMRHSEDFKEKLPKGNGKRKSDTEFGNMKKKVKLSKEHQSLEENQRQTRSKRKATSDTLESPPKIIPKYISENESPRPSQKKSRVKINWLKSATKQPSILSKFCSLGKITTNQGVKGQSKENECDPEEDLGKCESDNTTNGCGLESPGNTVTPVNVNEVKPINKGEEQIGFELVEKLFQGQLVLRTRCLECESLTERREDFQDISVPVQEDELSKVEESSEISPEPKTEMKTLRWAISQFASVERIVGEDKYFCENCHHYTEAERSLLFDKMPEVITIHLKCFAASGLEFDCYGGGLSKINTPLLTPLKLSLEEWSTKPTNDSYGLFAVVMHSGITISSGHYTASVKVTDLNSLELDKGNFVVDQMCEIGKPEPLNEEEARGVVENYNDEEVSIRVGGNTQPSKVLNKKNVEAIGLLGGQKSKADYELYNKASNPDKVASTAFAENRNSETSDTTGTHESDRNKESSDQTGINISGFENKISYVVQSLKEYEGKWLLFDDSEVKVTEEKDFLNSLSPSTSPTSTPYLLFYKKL
Cytochrome P450 2C19 (Homo sapiens), sequence (P33261 whole entry, looked up): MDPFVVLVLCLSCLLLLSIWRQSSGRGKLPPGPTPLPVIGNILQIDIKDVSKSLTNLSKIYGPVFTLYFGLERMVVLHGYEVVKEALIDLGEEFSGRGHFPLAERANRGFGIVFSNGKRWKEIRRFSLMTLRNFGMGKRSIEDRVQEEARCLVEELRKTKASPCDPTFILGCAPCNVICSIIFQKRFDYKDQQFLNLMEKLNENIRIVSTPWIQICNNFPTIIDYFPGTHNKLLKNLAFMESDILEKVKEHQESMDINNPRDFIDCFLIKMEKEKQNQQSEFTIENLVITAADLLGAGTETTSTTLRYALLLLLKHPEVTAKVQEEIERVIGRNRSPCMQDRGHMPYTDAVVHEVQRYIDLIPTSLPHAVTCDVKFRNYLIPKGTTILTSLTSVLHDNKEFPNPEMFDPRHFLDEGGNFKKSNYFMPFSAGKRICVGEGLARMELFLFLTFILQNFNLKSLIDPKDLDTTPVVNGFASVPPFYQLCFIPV

With `c1csc(CNc2nc(-c3ccc4c(c3)OCO4)nc3ccccc23)c1`, the Potency in test [1] was > 11.4 µM; in test [3] it was 0.794 µM (active); in test [5], > 46 µM; in test [6], > 46 µM; in test [9] it was 3.16 µM (active). Also, the activity change, negative = inhibition in test [2] was 0.483%. Moreover, in [4], the activity, negative = inhibition was -13.1%. Also, the Potency entry in test [7], in test [8] and in test [10] was “inactive” each time. The outcome in test [11] was inactive.
On to `CCNc1ncc2nc(C)c(=O)n(CCOC)c2n1`, for which the Potency is > 11.4 µM in test [1], > 9.22 µM in [5] and > 46 µM in test [6]. Further, the activity change, negative = inhibition in test [2] is -1.39%; in test [12] it was 13.7%. The activity, negative = inhibition in test [4] was -7.84%. Besides, the Potency result in test [7], in test [13], in test [10] and in test [14] was “inactive” in each case. Moreover, the outcome in test [11] was inactive.
For `COc1cccc(Cn2c(=O)c(-c3cccc(C#N)c3)nc3cnc(OC)nc32)c1`, the Potency in test [1] was > 11.4 µM; in [3], 10 µM (active); in test [5], > 9.22 µM; in test [6] it was > 46 µM; in test [15] it was 3.16 µM (active). Also, the activity change, negative = inhibition is -6.86% in test [2] and -8.15% in [12]. Moreover, in test [4], the activity, negative = inhibition was -4.38%. The Potency entry in test [7], in test [8], in test [10] and in test [14] was “inactive” each time. Moreover, in [11], the outcome was inactive.
In the case of `Cc1cnc(CNc2ccnc(-c3cccc(NS(C)(=O)=O)c3)n2)cn1`, the Potency in test [1] was > 11.4 µM; in test [3], 20 µM (active); in test [5] it was > 46 µM; in test [6], > 46 µM. In addition, the activity change, negative = inhibition in test [2] is -6.82%. The activity, negative = inhibition in test [4] is 4.11%. In addition, the Potency entry in test [7], in test [13], in test [8], in [10] and in test [14] was “inactive” throughout. Further, the result in test [11] was inactive.
In the case of `CN(C)C(=O)c1ccc(-c2ccc3ncnc(NCCN4CCOCC4)c3c2)cc1`, the Potency in test [1] is > 11.4 µM; in test [6] it was > 46 µM. Besides, the figures for the activity change, negative = inhibition in test [2] and in [12] were -5.51% and 6.26%, respectively. The activity, negative = inhibition in test [4] was -17.4%. Further, the Potency entry in test [7], in test [13], in test [8], in test [10] and in [14] was “inactive” each time. Also, the result in [11] was inactive.
`CS(=O)(=O)Nc1cccc(-c2cc(NCc3ccccc3)ncn2)c1`: the results for the Potency in [1], in [3] and in test [6] were > 11.4 µM, 12.6 µM (active) and > 46 µM, respectively. Moreover, the values for the activity change, negative = inhibition in [2] and in test [12] were -7.54% and 8.48%, respectively. Besides, the activity, negative = inhibition in [4] is -7.25%. Moreover, the Potency entry in test [7], in test [13], in test [8], in test [10] and in [14] was “inactive” throughout. In addition, the outcome in [11] was inactive.
Consider `CN(Cc1ccco1)c1ccnc(-c2cccnc2)n1`, for which the Potency in test [1] was > 11.4 µM; in [5] it was > 46 µM; in test [6], > 46 µM; in [16], 7.94 µM (active); in test [9], 6.31 µM (active). Also, the activity change, negative = inhibition in [2] is 16.2%; in test [12], -13.4%. In addition, the activity, negative = inhibition in [4] is 17.8%. The Potency entry in test [7], in [13], in test [8], in test [10] and in [14] was “inactive” throughout. Also, the outcome in test [11] was inactive.
